PrP UTR inh: suppresses PrP 5' UTR mRNA reporter expression; cell-based PrP 5' UTR mRNA reporter, plate reader; inhibition, % (no concentration beside the values); 340,000 compounds, 0.35% hits; AID 488862; in the data active = inhibition above about 52%
Mtb UGM inh: blocks M. tuberculosis UGM enzyme; P9WIQ1; purified UGM, fluorescence polarization probe displacement; inhibition, % at 10 µM; 320,000 compounds, 0.06% hits; AID 504406; in the data active = inhibition above about 10%, passing the limit was not always enough
PrPC TRFRET: inhibitors of human cell surface prion protein PrPC | P04156 | TR-FRET read-out | inhibition, % at 13.8 µM | 370,000 compounds, 0.43% hits | AID 720596; in the data active = inhibition above about 24%
SSB-PriA inh: K. pneumoniae PriA-SSBct interaction inhibition; AlphaScreen SSBct-PriA binding, biotinylated peptide; inhibition, % at 33 µM; 430,000 compounds, 0.6% hits; AID 1272365; in the data active = inhibition mostly above about 37%, no sharp cut-off; inactive = mostly below about 20%
FadD28 FP inh: blocks FadD28 binding to the bisubstrate probe | fluorescence polarization | inhibition, % at 12.5 µM | 360,000 compounds, 0.22% hits | AID 588549; in the data active = inhibition above about 8.5%, passing the limit was not always enough
Rv3671c inh: inhibitors of M. tuberculosis serine protease Rv3671c | inhibition, % at 5.96 µM | 320,000 compounds, 0.048% hits; in the data active = inhibition above about 38%;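 also: extracellular domain of Rv3671c used as enzyme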
Target sequence (P9WHR9 whole entry, looked up, the tested form may be a part): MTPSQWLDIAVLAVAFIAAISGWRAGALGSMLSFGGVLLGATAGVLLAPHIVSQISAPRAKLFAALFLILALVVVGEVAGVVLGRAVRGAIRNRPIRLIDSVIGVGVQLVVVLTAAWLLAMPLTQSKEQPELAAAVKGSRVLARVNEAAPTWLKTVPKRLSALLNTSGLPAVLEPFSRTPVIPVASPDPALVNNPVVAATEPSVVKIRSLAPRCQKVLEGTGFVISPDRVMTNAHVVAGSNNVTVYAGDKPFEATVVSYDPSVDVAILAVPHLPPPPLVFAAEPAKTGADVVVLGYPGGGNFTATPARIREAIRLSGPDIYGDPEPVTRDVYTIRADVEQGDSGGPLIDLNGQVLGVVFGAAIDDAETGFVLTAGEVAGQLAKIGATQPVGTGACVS
Hits are given with their value; - = inactive; ? = inconclusive; . = no result given; ! = not active in a repeat. Sampled rows, rich in hits. Any-hit rate of the full collection: about 1.2%.

SMILES	PrP UTR inh	Mtb UGM inh	PrPC TRFRET	SSB-PriA inh	FadD28 FP inh	Rv3671c inh
Nc1nc(-c2cccc(-c3csc(N)n3)n2)cs1	.	.	.	114	.	.
O=CN1CCN(C(=O)c2cccc([N+](=O)[O-])c2)CC1	-	-	-	-	-	-
COCCCNC(=O)CSc1nc2cc(S(=O)(=O)N3CCCCC3)ccc2o1	-	-	-	46	-	-
O=C(COc1ccc(Cl)cc1Cl)NCCn1nc(-c2cccnc2)n(C2CC2)c1=O	.	.	.	-	.	.
O=C(CN1CC(=O)Oc2ccccc21)OCC(=O)c1ccc(Cl)cc1	.	.	.	-	.	.
Cn1cc(S(=O)(=O)NC[C@H](O)c2ccc(C(F)(F)F)cc2)cn1	.	.	.	-	.	.
O=C(NCCN1CCN(c2ccc(F)cc2)CC1)c1ccc2c(c1)OCO2	.	.	.	-	.	.
c1ccc(-c2nc(NC3CCCC3)c3ccccc3n2)nc1	.	.	.	120.0	.	.
O=C(Nc1nc(-c2ccccn2)cs1)C1CC1c1ccco1 (centres undefined)	.	.	.	99	.	.
O=C(c1ccc2nsnc2c1)N1C2CCC1CC(S(=O)(=O)c1ccccc1)C2 (centres undefined)	.	.	.	74	.	.
Cc1cc(C(=O)NC2CCC(Oc3nccnc3C#N)CC2)c(C)o1 (centres undefined)	.	.	.	-	.	.
NS(=O)(=O)c1ccc(NC(=O)CSc2ncnc3ccccc23)cc1	-	-	-	-	-	-
COc1cc(NC(=S)Nc2cccc(Cl)c2Cl)c(OC)cc1Cl	-	-	-	-	-	-
CCSc1ccc(C(=O)Nc2nnc(Cc3cccs3)o2)cc1	.	.	.	36	.	.
C=CCSc1cccc2cccnc12	.	.	.	125	.	.
CN1CCN(S(=O)(=O)c2cccc(C(=O)Nc3sccc3C(N)=O)c2)CC1	-	-	-	-	-	-
O=[N+]([O-])c1nn(-c2ccccc2)n(O)c1=NC1CCCCCC1	.	.	.	64	.	.
Cc1sc2nc(SCC(=O)Nc3sc4c(c3C#N)CCCC4)n(C)c(=O)c2c1C	.	.	.	-	.	.
Cc1ccc(NC(=O)CN2C(=O)N/C(=C/c3cc(C)n(-c4ccc(C(=O)O)cc4)c3C)C2=O)cc1	-	.	-	-	52.5	.
O=C(COc1cccc(F)c1)Nc1nc(-c2ccccn2)cs1	.	.	-	.	-	.
O=C(Nc1ccccc1)Nc1nc(C(=O)NCCc2c[nH]c3ccccc23)cs1	.	.	.	41	.	.
CCOc1ccc2oc(C)c(C(=O)Nc3ccc(OC)cc3OC)c2c1	.	.	.	-	.	.
COc1cc2c(=O)n(CC3CCCO3)c(=O)n(CC(=O)Nc3ccc(F)cc3F)c2cc1OC (centres undefined)	-	-	-	104	-	-
CCN(c1ccc(C(O)(C(=O)OC)C(F)(F)F)cc1)S(=O)(=O)c1ccccc1 (centres undefined)	-	-	-	-	-	-
COc1ccc(N2CCN(c3ncnc4c3[nH]c3ccccc34)CC2)cc1	-	-	-	-	-	-
SMILES	PrP UTR inh	Mtb UGM inh	PrPC TRFRET	SSB-PriA inh	FadD28 FP inh	Rv3671c inh
O=C(/C=C/c1ccccc1)NC(=S)NNC(=O)c1cnccn1	-	-	-	83	-	-
COc1ccc(CC(=O)NCC(c2ccc3c(c2)CCN3C)N2CCOCC2)cc1OC (centres undefined)	.	.	.	-	.	.
O=C(NC1CCCc2ccccc21)C1CCc2nc[nH]c2C1 (centres undefined)	.	.	.	-	.	.
O=C1c2ccccc2-c2onc3ccc(N4CCCC4)c1c23	-	.	-	-	?	.
Cc1cc(C(N)=NOC(=O)Nc2ccc(Cl)cc2)no1	.	.	.	-	.	.
O=C(Cc1csc(NC(=O)[C@@H]2CCC(=O)N2)n1)Nc1ccc2c(c1)OCO2	.	.	.	-	.	.
CCOc1ccc(Nc2ccc([N+](=O)[O-])c3nonc23)cc1	-	-	-	78	-	-
COc1ccc(-c2cnc(S(=O)CC(=O)NCCc3ccccc3)n2C)cc1 (centres undefined)	.	.	.	-	.	.
CC(C)CCN1C(=O)C(C)(C)COc2ccc(NS(=O)(=O)C3CCCCC3)cc21	.	.	.	-	.	.
CC(C)CN(C(=O)c1ccc(-n2cncn2)c([N+](=O)[O-])c1)C1CCS(=O)(=O)C1 (centres undefined)	-	-	-	-	22	-
CCOc1cccc2cc(-c3csc(NC(=O)c4cccc(C(F)(F)F)c4)n3)oc12	.	.	.	-	.	.
O=C(CSc1ccc(Cl)cc1)N1CCOCC1	-	-	-	-	14.7	-
COc1ccc(CCNC(=O)CCc2cc(OC)c(OC)c(OC)c2)cc1	-	-	-	-	-	-
CC(O)CNc1ncnc2nc[nH]c12 (centres undefined)	-	-	-	-	-	-
CCNC(=O)N1CC(S(=O)(=O)C2CCCCC2)C1	.	.	.	-	.	.
Cc1cc2cc(CNC(=S)Nc3ccc(OC(F)F)cc3)ccc2[nH]1	-	-	-	73	-	-
COc1ccc(CC(C)(O)CNC(=O)CN2C(=O)CCC2=O)cc1 (centres undefined)	.	.	.	-	.	.
CN(C)c1ccc2nc3c(=O)[nH]c(=O)nc-3n(CC(O)C(O)C(O)CO)c2c1 (centres undefined)	-	61	-	-	-	-
COc1cc(N=Nc2cccc(S(N)(=O)=O)c2)c2ccccc2c1N	-	-	-	-	9.7	-
CCN(CC)CCn1c2c(c(SCC(=O)Nc3nccs3)nc1=O)CCC2	.	.	.	-	.	.
Cc1ccc(-n2c(Cc3cccs3)nnc2SCC(=O)Nc2ccc3c(c2)OCO3)cc1	.	.	.	62	.	.
OCCOCc1ccc(O)c2ncccc12	.	.	.	140	.	.
